# Measured values: ChEMBL document CHEMBL4513216, “Probing the Open Global Health Chemical Diversity Library for Multistage-Active Starting Points for Next-Generation Antimalarials” (ACS Infect Dis, 2020)
# The campaign covered roughly 68,000 compounds. About 2,700 (4%) showed an effect of 50% or more. This is one part of a sample in which strong results are shown more often than they occur.
# System: Plasmodium berghei
# Experiment: Screen against P. berghei liver stage (PbLuc), transformed with Luciferase, at 2uM
# Format: functional, HepG2
# Conditions: tested at 2 uM
row,Structure (SMILES),INHIBITION
1,O=C1NCCN(Cc2ccccc2)C1CC(=O)N1CCc2n[nH]cc2C1 (centres undefined),50.32%
2,CN(CCOc1ccc(F)cc1)S(=O)(=O)c1cnn(C)c1,-11.34%
3,COc1cc(C)c(S(=O)(=O)CC(=O)N(C)C(C)C)cc1OC,10.72%
4,Cc1cnc(NC(=O)NC(CCO)c2cccs2)s1 (centres undefined),-11.51%
5,COCCNC(=O)C1CCCN(c2ccc3nncn3n2)C1 (centres undefined),-56.23%
6,Cc1cnn(CC2CN(CCCc3nc4ccccc4o3)CCO2)c1 (centres undefined),5.14%
7,C/C(NC(=O)c1ccco1)=C1/C(=O)C[C@@H]2[C@H]1C2(C)C,18.11%
8,Cn1ccnc1CN1CC[C@@H](NS(C)(=O)=O)[C@@H]1Cc1cccnc1,-29.46%
9,O=C1CCSCC(C(=O)N2CCCCC2)N1 (centres undefined),39.58%
10,CCc1c(C(=O)NCC(=O)OCC2CC2)cnn1-c1ccc(C)cc1,-14.3%
11,CC(c1cccc(-c2ncc(C#N)c(N)n2)c1)N(C)C (centres undefined),-38.96%
12,CCn1nc(C)c2c1cnn2CCNS(C)(=O)=O,15.46%
13,CN(Cc1ccco1)C(=O)c1ccc(=O)n(C)c1,1.13%
14,O=C1CC2(CCCNC2)C(=O)N1Cc1ccc(Cl)cc1 (centres undefined),-59.66%
15,N#Cc1ccccc1N1CCCN(C(=O)CCc2ccsc2)CC1,-107.32%
16,COc1c(CNC2CCN(c3ncccn3)CC2)c(C(C)C)nn1C,-79.53%
17,O=C1CC[C@@H](C(=O)N2CCC(Cn3cc(C4CCCCC4)nn3)CC2)N1,17.61%
18,CCC(=O)Nc1ccc2c(c1)C1(CCOCC1)CN2CCF,-24.5%
19,NC(=O)NCC(=O)N1CCCC(c2nccn2Cc2ccncc2)C1 (centres undefined),16.1%
20,COCC(C)NC(=O)CCCn1cnc2ccccc2c1=O (centres undefined),51.36%
21,Cc1nc2n(n1)CC(NCC(=O)NCC1(c3ccccc3)CC1)CC2 (centres undefined),58.69%
22,CCN(CC1CCCO1)C(=O)Nc1cc(C(N)=O)ccc1OC (centres undefined),84.53%
23,CC(C)c1noc(CCCC(=O)N2CCN(Cc3cccnc3)CC2)n1,26.06%

row,Structure (SMILES),INHIBITION
1,CNC(=O)c1nn(C)cc1NC(=O)C(C)n1ncc(Cl)c1C (centres undefined),-11.07%
2,O=C(Nc1ccc(F)cc1)N(CCC(F)(F)F)C[C@H](O)CO,5%
3,Cc1nc(C)n(CC2CN(CCc3ccccc3Cl)CCO2)n1 (centres undefined),-7.08%
4,Cc1ccc(CNC(=O)Cn2nc(-c3ccc(F)cc3)oc2=O)cc1F,1.6%
5,Cc1cc(NC(=O)N2CCOC(C(N)=O)C2)ccc1Br (centres undefined),29.89%
6,COCCN(CC(F)F)c1cc(C(F)(F)F)nc2ncnn12,25.81%
7,O=C([C@H]1CC[C@@H]2[C@@H](CCN2Cc2nccs2)O1)N1CCCCO1,23.93%
8,COC(=O)c1sccc1S(=O)(=O)N1CCC(Oc2cccnn2)CC1,23.42%
9,CN(Cc1cnc(N)nc1)C(=O)C1CC(=O)N(Cc2ccncc2)C1 (centres undefined),59.8%
10,CCCc1nc(CN2CCOC(Cn3cncn3)C2)cs1 (centres undefined),53.98%
11,CS(=O)(=O)c1cccc(S(=O)(=O)NC(=O)CC2CCCC2)c1,63.54%
12,CN(C)CC(=O)N1CC2(CCN(S(=O)(=O)c3ccccc3)C2)C1,39.51%
13,COc1cccc(CNc2c(C)cnc3c2c(=O)n(C)c(=O)n3C)c1,-9.49%
14,O=C(NCCCn1nc2ccccn2c1=O)Nc1ccc(F)cc1F,4.96%
15,COc1ccccc1C1=NOC(CC2(C(=O)NCCO)CCOCC2)C1 (centres undefined),-39.01%
16,COCC(=O)N1CCN(S(=O)(=O)c2ccccc2)[C@H]2CS(=O)(=O)C[C@H]21,15.75%
17,CCn1ncc(Br)c1CN(C)S(=O)(=O)c1ccc(C)cc1,0.3%
18,Cc1nnsc1C(=O)N1C[C@@H]2CC[C@H]1CN(c1cnccn1)C2,28.73%
19,CC(CNC(=O)c1ccc(Cl)cc1F)N1CCCC1 (centres undefined),9.57%
20,O=C(c1cncc(NCC2COc3ccccc3C2)n1)N1CCCCC1 (centres undefined),31.05%
21,Cc1cc(O)ccc1-c1cc(-c2cnn(C)c2C2CC2)c(C#N)c(N)n1,7.06%
22,COc1ccc(CNC(=O)N(Cc2ccc(F)cc2F)C2CC2)cn1,-67.07%
23,CCNC(=O)NC1CCCN(c2ccc(C)cc2)C1=O (centres undefined),10.63%

row,Structure (SMILES),INHIBITION
1,O=C(Nc1ncc[nH]1)c1cc(-c2cccnc2)n[nH]1,-36.68%
2,CNC(=O)Cc1ccc(NC(=O)NCc2ncc(C)s2)cc1,38.67%
3,CCn1cc(NC(=O)NCC(c2cccc(F)c2)N(C)C)cn1 (centres undefined),-41.59%
4,Fc1cc(Cl)cnc1N1CCCC(c2nccn2Cc2ccccn2)C1 (centres undefined),3.97%
5,N#Cc1ncn(CCC(=O)Nc2cccc(Cl)c2)n1,7.13%
6,Nc1no[n+]([O-])c1C(=O)NCc1ccco1,84.12%
7,CN(Cc1cc(F)ccc1C#N)CC(C)(CO)CO,55.36%
8,Cc1cnn(CC2CN(Cc3nc(C)no3)CCO2)c1 (centres undefined),-35.62%
9,Cc1ccccc1C(C(=O)N(C)Cc1cnn(C)c1)N(C)C (centres undefined),-15.75%
10,CCc1nc(C)c(CN2CCN(c3ncnc4c(C)csc34)CC2)[nH]1,-3.25%
11,CCS(=O)(=O)N(C)C1CCN(C(=O)c2cc(C)cc(C)c2)CC1,-37.02%
12,CN(Cc1cccc(F)c1)C(=O)CN1CCCC1CCc1ccccc1 (centres undefined),80.56%
13,CN(C)C(=O)CCN1CC(c2ccccc2)(c2ccccc2)CCC1=O,64.08%
14,O=C(c1cccnc1O)N(Cc1cccs1)CC1CCCO1 (centres undefined),64.9%
15,CC(C)(C)c1nc(CN2CCc3onc(-c4cccc(F)c4)c3C2)no1,-7.68%
16,CS(=O)(=O)Nc1cccc(C(=O)Nc2ccc3c(c2)C(=O)NC3)c1,-7.99%
17,CCn1c(SCC(N)=O)nnc1C(C)NC(=O)c1ccc(Cl)cc1 (centres undefined),11.4%
18,Cn1c2c(ccc1=O)CC(Nc1ncc(F)cn1)CC2 (centres undefined),6.22%
19,CCS(=O)(=O)c1cccc(C(=O)Nc2cccc3c2C(=O)N(C)C3=O)c1,13.01%
20,COc1ccc(-n2nnnc2C(C)(C)Nc2ccc(C)cc2C)cc1,57%
21,Cc1nc(N2CCCC2)nc2c1CCN(Cc1nccn1C)CC2,9.98%
22,CNC(=O)[C@H]1C[C@H]2OCC[C@H]2N(Cc2cccc3ccccc23)C1,16.6%
23,Cc1nc(O)c2c(n1)CCN(Cc1cc(C)sc1C)CC2,-0.21%
